According to PubChem BioAssay (NCATS):
Results filed as inconclusive are left out. Calls of active or inactive are those of the source. Unless noted, calls come from the whole dose curve; as a rule, active = well fitted curve in either direction with a large enough effect (not every such curve was filed as active); inconclusive = small, poorly fitted or top-dose-only effect, or another doubt; inactive = flat fitted curve, though single readings scatter.

What was measured:
[1] = target: Lysosomal acid glucosylceramidase (Homo sapiens) (UniProt P04062); assay: Glucocerebrosidase-p2 (AID 348; in the data active = potency below about 10 µM; note: potency is the fitted concentration of half-maximal effect); conditions: purified GBA, blue fluorogenic substrate, 40 min
Sequence of Lysosomal acid glucosylceramidase (Homo sapiens) (P04062 whole entry, looked up): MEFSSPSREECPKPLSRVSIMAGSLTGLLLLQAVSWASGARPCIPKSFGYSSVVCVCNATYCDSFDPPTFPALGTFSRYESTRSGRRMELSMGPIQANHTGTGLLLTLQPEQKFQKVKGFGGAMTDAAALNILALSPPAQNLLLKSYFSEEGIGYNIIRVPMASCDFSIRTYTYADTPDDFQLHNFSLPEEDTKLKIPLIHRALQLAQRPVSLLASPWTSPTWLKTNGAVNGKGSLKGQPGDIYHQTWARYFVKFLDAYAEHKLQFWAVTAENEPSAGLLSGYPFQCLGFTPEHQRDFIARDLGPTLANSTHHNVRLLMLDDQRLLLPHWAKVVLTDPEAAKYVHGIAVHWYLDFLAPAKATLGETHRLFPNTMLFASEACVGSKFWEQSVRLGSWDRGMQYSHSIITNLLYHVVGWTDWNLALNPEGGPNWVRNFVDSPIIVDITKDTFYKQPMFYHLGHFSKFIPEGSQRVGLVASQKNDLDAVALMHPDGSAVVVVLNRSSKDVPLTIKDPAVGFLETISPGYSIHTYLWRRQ
How it was run: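 Compounds titrated from 0.6 nM upwards against 0.2 nM enzyme in pH 5.9 citric acid/KH2PO4, taurocholate, tween-20; blue fluorogenic substrate 80 uM, 40 min room temperature, stopped and read Ex 365/Em 440 for AC50.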

[2] = AP1 Signaling Pathway (AID 357); conditions: ME-180 AP-1-bla reporter, EGF-induced, beta-lactamase ratio, 5 h; at 7.69 µM (top of the series) unless noted; note: % is set by controls: 0 for no effect and ±100 for the full control effect
How it was run: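 Titration-series screen for positive or negative modulators of EC50 EGF-induced signaling in ME-180 cells carrying an AP-1-driven beta-lactamase reporter. After 5 hours at 37 degrees Celsius, CCF4 460nm/530nm emission ratio gave %Activity; AC50 values derived.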

[3] = target: Cytochrome P450 1A2 (Homo sapiens) (UniProt P05177); assay: p450-cyp1a2 (AID 410; calls by dose curve; note: potency is the fitted concentration of half-maximal effect;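 for activity change, negative = inhibition: -100% = full effect of reference inhibitor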); conditions: recombinant CYP1A2, luciferin-ME demethylation, luminescence; series mostly up to 11.4 µM
Sequence of Cytochrome P450 1A2 (Homo sapiens) (P05177 whole entry, looked up): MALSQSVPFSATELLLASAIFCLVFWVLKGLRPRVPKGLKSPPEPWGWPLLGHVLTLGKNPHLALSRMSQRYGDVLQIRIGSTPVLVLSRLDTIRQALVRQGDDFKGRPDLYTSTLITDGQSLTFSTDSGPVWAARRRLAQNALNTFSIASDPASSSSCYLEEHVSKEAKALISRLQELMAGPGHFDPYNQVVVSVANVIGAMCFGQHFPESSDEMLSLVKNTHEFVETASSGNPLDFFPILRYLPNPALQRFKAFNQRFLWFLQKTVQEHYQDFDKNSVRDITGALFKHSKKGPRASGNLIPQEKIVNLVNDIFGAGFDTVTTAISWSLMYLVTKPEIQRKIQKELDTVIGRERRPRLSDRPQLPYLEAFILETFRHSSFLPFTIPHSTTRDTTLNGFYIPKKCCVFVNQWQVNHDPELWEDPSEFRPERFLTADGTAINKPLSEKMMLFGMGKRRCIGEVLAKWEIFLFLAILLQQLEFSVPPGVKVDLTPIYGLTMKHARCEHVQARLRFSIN
How it was run: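 Human CYP1A2 (20nM) demethylated Luciferin-ME at its Km (100uM) in 100mM KPO4. After 10 min compound preincubation, NADPH regeneration ran the reaction 60 min at room temperature. Luciferin was read by luminescence, normalized to 57 uM furafylline.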

[4] = NFAT Signaling Pathway (AID 444); conditions: Jurkat NFAT-bla M1, carbachol, beta-lactamase ratio, 5 h; at 7.69 µM (top of the series) unless noted;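 note: carbachol stimulus at about its EC50 of 1 µM final; % is set by controls: 0 for no effect and ±100 for the full control effect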
How it was run: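 Jurkat cells with NFAT-driven β-lactamase reporter and co-expressed M1 receptor, stimulated with carbachol (final 1 uM, ~EC50), compound titration, 5 h at 37 °C. CCF4 loaded 1 h at RT; 460/530 nm ratio gave %activity and AC50.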

[5] = Stat Signaling Pathway (AID 446); conditions: ME-180 SIE beta-lactamase reporter, IL-6 stimulated, 5 h; at 7.69 µM (top of the series) unless noted;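 note: ME-180 cervical cancer cells given 40 pM IL-6 alongside compound; SIE-controlled beta-lactamase reporter measured as 460/530 nm FRET emission ratio; % is set by controls: 0 for no effect and ±100 for the full control effect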
How it was run: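 Reporter line: ME-180 cervical carcinoma, SIE-beta-lactamase. Treatment: compound with 40 pM IL-6, 5 hrs, 37 C, in low-serum OPTI-MEM with 10 mM HEPES pH 7.3. Detection: 460/530 nm fluorescence.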

[6] = target: Glucocorticoid receptor (Homo sapiens) (UniProt P04150); assay: GR-GFP Redistribution (AID 450;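 active = compounds whose dose series gives a full or clear partial fitted curve of increased nuclear translocation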; note: potency is the fitted concentration of half-maximal effect); conditions: U2OS GR-GFP nuclear translocation, laser cytometry, 2 h
Sequence of Glucocorticoid receptor (Homo sapiens) (P04150 whole entry, looked up, the tested form may be a part): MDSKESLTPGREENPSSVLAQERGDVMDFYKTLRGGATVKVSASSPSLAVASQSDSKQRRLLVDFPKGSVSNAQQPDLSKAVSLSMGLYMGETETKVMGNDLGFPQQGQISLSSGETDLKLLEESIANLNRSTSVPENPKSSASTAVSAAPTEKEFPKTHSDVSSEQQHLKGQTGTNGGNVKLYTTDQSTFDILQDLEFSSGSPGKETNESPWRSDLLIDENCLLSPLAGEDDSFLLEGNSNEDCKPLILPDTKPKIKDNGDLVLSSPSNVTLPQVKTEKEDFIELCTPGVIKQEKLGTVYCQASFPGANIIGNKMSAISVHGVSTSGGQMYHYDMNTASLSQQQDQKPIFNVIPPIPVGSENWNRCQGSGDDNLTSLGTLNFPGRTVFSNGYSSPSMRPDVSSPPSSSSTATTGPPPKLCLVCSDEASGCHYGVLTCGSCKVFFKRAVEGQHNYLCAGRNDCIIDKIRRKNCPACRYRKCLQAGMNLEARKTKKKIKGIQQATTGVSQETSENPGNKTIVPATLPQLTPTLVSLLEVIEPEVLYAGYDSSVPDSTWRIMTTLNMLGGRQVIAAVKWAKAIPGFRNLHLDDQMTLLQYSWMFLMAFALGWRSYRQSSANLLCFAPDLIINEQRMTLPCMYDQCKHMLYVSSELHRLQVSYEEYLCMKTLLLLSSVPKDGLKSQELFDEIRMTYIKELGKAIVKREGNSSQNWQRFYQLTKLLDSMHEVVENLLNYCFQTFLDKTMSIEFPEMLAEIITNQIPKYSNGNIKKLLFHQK

[7] = target: Glucocorticoid receptor (Homo sapiens) (UniProt P04150); assay: GR-EFC Redistribution (AID 451; calls by dose curve; note: potency is the fitted concentration of half-maximal effect); conditions: CHO-K1 GR-EFC translocation, beta-gal luminescence, 2 h
How it was run: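 CHO-K1 cells expressing nuclear EA and GR-ED fragments of b-gal; compounds titrated up to 46 uM final, 2 h at 37 C. GR nuclear translocation read as complemented b-gal luminescence after 1 h RT detection.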

[8] = target: Mitogen-activated protein kinase 10 (Mus musculus) (UniProt Q61831); assay: JNK3 AlphaScreen Assay (AID 530); conditions: JNK3 lysate, c-Jun phosphorylation; series mostly up to 11.4 µM;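 note: kinase came from lysate of stimulated human HepG2 cells; signal reports phosphorylation of biotinylated GST-cJun 1-79 at Ser73 with 10 µM ATP; % is set by controls: 0 for no effect and ±100 for the full control effect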
How it was run: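 qHTS format: compounds tested as titrations against IL-1beta/TNF-alpha-activated HepG2 lysate JNK3 with biotin-GST-cJun substrate and 10 uM ATP at room temperature. Loss of anti-phospho-cJun AlphaScreen signal indicates inhibition.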

[9] = target: 3',5'-cyclic-AMP phosphodiesterase 4B (Homo sapiens) (UniProt Q07343); assay: qHTS Assay for Inhibitors of PDE-IV (AID 607; active = well fitted activation curve with a large enough effect in the main read-out, with a control signal flat, not every such curve was filed as active; note: % of control where 0% means no effect); conditions: HEK293 ACTOne CNG channel cells, membrane potential fluorescence; series mostly up to 22.9 µM
Sequence of 3',5'-cyclic-AMP phosphodiesterase 4B (Homo sapiens) (Q07343 whole entry, looked up): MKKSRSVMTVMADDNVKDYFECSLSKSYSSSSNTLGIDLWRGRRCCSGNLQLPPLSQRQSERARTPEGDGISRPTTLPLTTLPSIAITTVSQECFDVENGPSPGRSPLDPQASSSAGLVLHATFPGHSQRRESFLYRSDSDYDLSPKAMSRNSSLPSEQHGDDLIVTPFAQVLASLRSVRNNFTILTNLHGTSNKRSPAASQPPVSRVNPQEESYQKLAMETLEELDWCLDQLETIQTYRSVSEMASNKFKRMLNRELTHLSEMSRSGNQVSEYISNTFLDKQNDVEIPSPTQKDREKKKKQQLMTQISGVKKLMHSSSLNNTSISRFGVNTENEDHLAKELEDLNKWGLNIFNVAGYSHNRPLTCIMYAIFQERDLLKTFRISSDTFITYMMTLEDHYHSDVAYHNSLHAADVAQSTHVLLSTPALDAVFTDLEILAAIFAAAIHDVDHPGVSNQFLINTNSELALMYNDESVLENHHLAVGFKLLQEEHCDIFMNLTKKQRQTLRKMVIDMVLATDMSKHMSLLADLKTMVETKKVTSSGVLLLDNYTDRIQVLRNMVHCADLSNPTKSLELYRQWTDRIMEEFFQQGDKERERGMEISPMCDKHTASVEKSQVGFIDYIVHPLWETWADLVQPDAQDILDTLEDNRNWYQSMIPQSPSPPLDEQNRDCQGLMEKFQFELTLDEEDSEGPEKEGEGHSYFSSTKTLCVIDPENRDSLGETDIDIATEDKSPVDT
How it was run: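 Cell-based read-out of cAMP via a modified cyclic nucleotide-gated channel and membrane potential dye (535/590 nm) in HEK293 cells expressing PDE4 endogenously. Compounds tested up to 22.9 uM final; 100 uM RO 20-1724 reference.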

NC([N-]/N=C/c1ccccn1)=[S]=[Fe].O=S(=O)(O)O
inactive: Potency [1] > 11.4 µM | activity change, negative = inhibition [2] 8.56% | activity change, negative = inhibition [3] 15.8% [at 2.29 µM] | activity change, negative = inhibition [4] -1.69% | activity, negative = inhibition [5] -13.8% | Potency [6] > 46 µM | Potency [7] > 9.22 µM | Potency [8] | Potency [9]

Nc1nc(N)c2nn(-c3ccc(C(=O)O)cc3)nc2n1
inactive: Potency [1] > 11.4 µM | activity change, negative = inhibition [2] -3.5% | activity change, negative = inhibition [3] -13.4% [at 2.29 µM] | activity change, negative = inhibition [4] 6.6% | activity, negative = inhibition [5] -0.747% | Potency [6] > 46 µM | Potency [7] > 9.22 µM | Potency [8] | Potency [9]

C[N+]1(CCCC[N+]2(C)CCCCCCC2)CCCCCCC1
inactive: Potency [1] > 11.4 µM | activity change, negative = inhibition [2] 0.612% | activity change, negative = inhibition [3] -10.4% [at 2.29 µM] | activity change, negative = inhibition [4] -24.9% | activity, negative = inhibition [5] -6.69% | Potency [6] > 46 µM | Potency [7] > 9.22 µM | Potency [8] | Potency [9]

COC(=O)CCCC(=O)O
inactive: Potency [1] > 11.4 µM | activity change, negative = inhibition [2] 1.55% | activity change, negative = inhibition [3] -7.3% [at 2.29 µM] | activity change, negative = inhibition [4] -3.39% | activity, negative = inhibition [5] -4.13% | Potency [6] > 46 µM | Potency [7] > 9.22 µM | Potency [8] | Potency [9]

O=C(O)c1cc(-c2ccc(-c3ccc(-c4cc(C(=O)O)c5cc(Cl)ccc5n4)cc3)cc2)nc2ccc(Cl)cc12
inactive: Potency [1] > 11.4 µM | activity change, negative = inhibition [2] -6.84% | activity change, negative = inhibition [3] -18.2% [at 2.29 µM] | activity change, negative = inhibition [4] -22% | activity, negative = inhibition [5] -13.1% | Potency [6] > 46 µM | Potency [7] > 9.22 µM | Potency [8] | Potency [9]

O[C@H](COc1ccccc1)CN1CCCCC1
inactive: Potency [1] > 11.4 µM | activity change, negative = inhibition [2] -1.24% | Potency [3] | activity change, negative = inhibition [4] 2.42% | activity, negative = inhibition [5] 10.3% | Potency [6] > 46 µM | Potency [7] > 9.22 µM | Potency [8] | Potency [9]

C=C(Br)CN(C)CC(=C)Br
inactive: Potency [1] > 11.4 µM | activity change, negative = inhibition [2] 0.791% | Potency [3] | activity change, negative = inhibition [4] 0.988% | activity, negative = inhibition [5] -0.267% | Potency [6] > 46 µM | Potency [7] > 9.22 µM | Potency [8] | Potency [9]

NS(=O)(=O)c1ccc(NC2(C(=O)O)CCCC2)cc1
inactive: Potency [1] > 11.4 µM | activity change, negative = inhibition [2] -4.84% | activity change, negative = inhibition [4] 2.12% | activity, negative = inhibition [5] 11.8% | Potency [6] > 46 µM | Potency [7] > 9.22 µM | Potency [8] | Potency [9]
active: Potency [3] 0.794 µM

CC1(C)O[C@H]2[C@@H](c3[nH]nc4c(=O)[nH]c(=O)[nH]c34)OC[C@H]2O1
inactive: Potency [1] > 11.4 µM | activity change, negative = inhibition [2] 8.08% | Potency [3] | activity change, negative = inhibition [4] -14.8% | activity, negative = inhibition [5] 8.45% | Potency [6] > 46 µM | Potency [7] > 9.22 µM | Potency [8] | Potency [9]

CC(C)(N)C(=O)N[C@@H]1C(=O)N2[C@@H]1SC(C)(C)[C@H]2C(=O)O
inactive: Potency [1] > 11.4 µM | activity change, negative = inhibition [2] -6.43% | activity change, negative = inhibition [3] 4.4% [at 2.29 µM] | activity change, negative = inhibition [4] -0.727% | activity, negative = inhibition [5] -0.982% | Potency [6] > 46 µM | Potency [7] > 9.22 µM | Potency [8] | Potency [9]

CC1(C)[C@@H]2CC[C@]1(CC(=O)O)[C@H](Cl)C2
inactive: Potency [1] > 11.4 µM | activity change, negative = inhibition [2] 9.82% | Potency [3] | activity change, negative = inhibition [4] 2.95% | activity, negative = inhibition [5] 6.68% | Potency [6] > 46 µM | Potency [7] > 9.22 µM | Potency [8] | Potency [9]

CN(C)CC(CN(C)C)c1ccccn1
inactive: Potency [1] > 11.4 µM | activity change, negative = inhibition [2] 3.76% | Potency [3] | activity change, negative = inhibition [4] 10.8% | activity, negative = inhibition [5] 1.27% | Potency [6] > 46 µM | Potency [7] > 9.22 µM | Potency [8] | Potency [9]

Cc1ncc(CSC(=N)N)n1Cc1ccccc1
inactive: Potency [1] > 11.4 µM | activity change, negative = inhibition [2] 6.64% | Potency [3] | activity change, negative = inhibition [4] -15.5% | activity, negative = inhibition [5] 4.51% | Potency [6] > 46 µM | Potency [7] > 9.22 µM | Potency [8] | Potency [9]

OCCCNc1ncnc2[nH]ncc12
inactive: Potency [1] > 11.4 µM | activity change, negative = inhibition [2] 7.33% | activity change, negative = inhibition [4] 0.588% | activity, negative = inhibition [5] -7.35% | Potency [6] > 46 µM | Potency [7] > 9.22 µM | Potency [8] | Potency [9]
active: Potency [3] 6.31 µM

CC(=O)[C@H]([C@@H](c1ccccc1)N1CCOCC1)N1CCOCC1
inactive: Potency [1] > 11.4 µM | activity change, negative = inhibition [2] 4% | Potency [3] | activity change, negative = inhibition [4] 15.1% | activity, negative = inhibition [5] 4.56% | Potency [6] > 46 µM | Potency [7] > 9.22 µM | Potency [8] | Potency [9]

C=C(C)CNCCN
inactive: Potency [1] > 11.4 µM | activity change, negative = inhibition [2] 0.933% | activity change, negative = inhibition [3] 2.2% [at 2.29 µM] | activity change, negative = inhibition [4] 17.5% | activity, negative = inhibition [5] 8.28% | Potency [6] > 46 µM | Potency [7] > 9.22 µM | Potency [8] | Potency [9]
